Assay results published in paper PMC5540273 (PLoS ONE, 2017).

test system: T1, RSK3(Kin.Dom.2-C-terminal); conditions: concentration: 1 μM,replicates: in singlicate; n = 1
T1 construct: gene RPS6KA2
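Also: KINOMEscan kinase panel screen.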

Compound	%Inh [%]
Cc1ccn2nc(-c3ccc(F)cc3)c(-c3ccncc3)c2c1.Cl [GW457859]	24
CS(=O)c1ccc(-c2coc3ccc(-c4n[nH]c(=O)o4)cc23)cc1 (centres unmarked)	28
C[C@@H](Oc1cc(-n2cnc3cc(-c4cnn(C)c4)ccc32)sc1C(N)=O)c1ccccc1Cl [GSK580432]	0
CN1CCN(CCCNc2nccc(-c3c(-c4ccc(F)cc4)nn4cc(C(N)=O)ccc34)n2)CC1 [GW622475]	14
C[C@@H](Oc1cc(-n2cnc3ccc(-c4ccncc4)cc32)sc1C(N)=O)c1ccccc1Cl [GSK483724]	0
CS(=O)(=O)c1cccc(CNc2nc(Nc3ccc4c(c3)[C@@H]3C[C@@H]4CNC3=O)ncc2C(F)(F)F)c1	13
COc1cc(Nc2nccc(N3CCC(NC(=O)c4cccc(C#N)c4)C3)n2)cc(OC)c1OC (centres unmarked) [GSK1379751]	0
COc1cccc(OC)c1C(=O)Nc1cccc(-c2nn3ccccc3c2-c2ccnc(Nc3cccc(F)c3)n2)c1 [GSK361065]	15
O=C(NOCC1CC1)c1cc(Br)c(F)c(F)c1Nc1ccc(I)cc1Cl	33
CNC(=O)c1ccccc1Nc1nc(Nc2cccc(CS(C)(=O)=O)c2)ncc1C.O=CO [GSK1520489]	0
C[C@@H]1CNc2c(sc3ccc4nc(-c5ccc(O)cc5)ccc4c23)C(=O)N1	47
O=C(Nc1cccc(Oc2ccc3nccn3n2)c1)Nc1cccc(C(F)(F)F)c1	0
NC(=O)Nc1sc(-c2ccc(F)cc2)cc1C(N)=O [GW789449]	7
NC(=O)c1ccc(-c2cc3ncnc(SCC(=O)O)c3s2)cc1	7
Cc1n[nH]c2cc(Nc3ccnc(Nc4cccc(CN5CCOCC5)c4)n3)ccc12 [GW682569]	0
O=c1[nH]cc(-c2ccc(O)cc2)c2sc(-c3ccncc3)cc12 [GSK1033723]	3
COC(=O)Nc1nc2cc(Oc3ccc(NC(=O)Nc4cc(C(F)(F)F)ccc4Cl)cc3)ccc2[nH]1.Cl [GW697465]	13
O=C1NCCc2[nH]c(-c3ccncc3)cc21	27
Cl.Cl.NC[C@H](CC1CCCCC1)NC(=O)c1ccc(-c2ccnc3[nH]ccc23)s1 [GSK1581428]	21

Compound	%Inh [%]
CC(=O)Nc1nc2cnc(Nc3cc(NC(=O)c4cccc(CC(C)(C)C#N)c4)ccc3C)nc2s1	0
O=C(Nc1ccc(Oc2ccc3nc(NC(=O)C4CC4)cn3n2)c(F)c1)c1cccn(-c2ccccc2)c1=O	0
CC(=O)Nc1ccc(-c2cc3ncnc(SCC(=O)O)c3s2)cc1	19
COC(=O)c1cccc(NC(=O)NC2CCN(c3ccnc(NCc4ccc(F)cc4)n3)CC2)c1 [GSK1379860]	0
COc1ccc(Nc2nccc(N3CCC(NC(=O)c4cccc(C#N)c4)C3)n2)cc1 (centres unmarked) [GSK1379730]	2
Cn1ccc2ncnc(Oc3ccc(NC(=O)Nc4cncc(C(F)(F)F)c4)c(Cl)c3)c21	0
Cn1ccc2ncnc(Oc3ccc(NC(=O)Nc4cnn(C(C)(C)C)c4)c(Cl)c3)c21	9
COc1cccc(C2=C(Nc3cccc(Cl)c3)C(=O)NC2=O)c1 [SB-341556]	0
Cn1ccc2ncnc(Oc3ccc(NC(=O)Nc4cccc(C(F)(F)F)c4)c(F)c3)c21	22
CC(C(=O)NC1CCN(c2ccnc(Nc3ccc(F)cc3)n2)C1)c1ccc(Cl)cc1 (centres unmarked) [GSK1379713]	0
O=C(NCC1CC1)c1ccc(-c2cc(C(=O)NC3CC3)ccc2F)cc1 [GW810445]	0
Cc1cccc2c(-c3ccncc3)c(-c3ccc(F)cc3)nn12.Cl [GW461487]	19
c1ccc(Oc2ccc(Nc3ccnc4ccc(-c5ccccn5)cc34)cc2)cc1 [GW407034]	0
O=C(Nc1ccccc1)c1cccc(Oc2ccc3nccn3n2)c1	0
Cc1ccc2c(-c3ccnc(Nc4ccc(C(F)(F)F)cc4)n3)cnn2n1 [GW819776]	7
CC(C)c1nc(-c2cccc(NS(=O)(=O)c3ccccc3)c2)c(-c2ccnc(Nc3ccc4c(c3)CN(C)CC4)n2)s1 [GSK1649598]	0
CN(c1ccccc1CNc1nc(Nc2ccc3c(c2)CC(=O)N3)ncc1C(F)(F)F)S(C)(=O)=O	7
CCn1c(-c2nonc2N)nc2cncc(Br)c21 [SB-738004]	6

test system: T2, RSK4(Kin.Dom.1-N-terminal); conditions: concentration: 1 μM,replicates: in singlicate; n = 1
T2 construct: gene RPS6KA6

Compound	%Inh [%]
Cc1ccn2nc(-c3ccc(F)cc3)c(-c3ccncc3)c2c1.Cl [GW457859]	0
CS(=O)c1ccc(-c2coc3ccc(-c4n[nH]c(=O)o4)cc23)cc1 (centres unmarked)	6
C[C@@H](Oc1cc(-n2cnc3cc(-c4cnn(C)c4)ccc32)sc1C(N)=O)c1ccccc1Cl [GSK580432]	37
CN1CCN(CCCNc2nccc(-c3c(-c4ccc(F)cc4)nn4cc(C(N)=O)ccc34)n2)CC1 [GW622475]	0
C[C@@H](Oc1cc(-n2cnc3ccc(-c4ccncc4)cc32)sc1C(N)=O)c1ccccc1Cl [GSK483724]	12
CS(=O)(=O)c1cccc(CNc2nc(Nc3ccc4c(c3)[C@@H]3C[C@@H]4CNC3=O)ncc2C(F)(F)F)c1	73
COc1cc(Nc2nccc(N3CCC(NC(=O)c4cccc(C#N)c4)C3)n2)cc(OC)c1OC (centres unmarked) [GSK1379751]	0
COc1cccc(OC)c1C(=O)Nc1cccc(-c2nn3ccccc3c2-c2ccnc(Nc3cccc(F)c3)n2)c1 [GSK361065]	0
O=C(NOCC1CC1)c1cc(Br)c(F)c(F)c1Nc1ccc(I)cc1Cl	0
CNC(=O)c1ccccc1Nc1nc(Nc2cccc(CS(C)(=O)=O)c2)ncc1C.O=CO [GSK1520489]	99.6
C[C@@H]1CNc2c(sc3ccc4nc(-c5ccc(O)cc5)ccc4c23)C(=O)N1	80
O=C(Nc1cccc(Oc2ccc3nccn3n2)c1)Nc1cccc(C(F)(F)F)c1	0
NC(=O)Nc1sc(-c2ccc(F)cc2)cc1C(N)=O [GW789449]	76
NC(=O)c1ccc(-c2cc3ncnc(SCC(=O)O)c3s2)cc1	0
Cc1n[nH]c2cc(Nc3ccnc(Nc4cccc(CN5CCOCC5)c4)n3)ccc12 [GW682569]	19
O=c1[nH]cc(-c2ccc(O)cc2)c2sc(-c3ccncc3)cc12 [GSK1033723]	0
COC(=O)Nc1nc2cc(Oc3ccc(NC(=O)Nc4cc(C(F)(F)F)ccc4Cl)cc3)ccc2[nH]1.Cl [GW697465]	0
O=C1NCCc2[nH]c(-c3ccncc3)cc21	22
Cl.Cl.NC[C@H](CC1CCCCC1)NC(=O)c1ccc(-c2ccnc3[nH]ccc23)s1 [GSK1581428]	84

Compound	%Inh [%]
CC(=O)Nc1nc2cnc(Nc3cc(NC(=O)c4cccc(CC(C)(C)C#N)c4)ccc3C)nc2s1	25
O=C(Nc1ccc(Oc2ccc3nc(NC(=O)C4CC4)cn3n2)c(F)c1)c1cccn(-c2ccccc2)c1=O	0
CC(=O)Nc1ccc(-c2cc3ncnc(SCC(=O)O)c3s2)cc1	13
COC(=O)c1cccc(NC(=O)NC2CCN(c3ccnc(NCc4ccc(F)cc4)n3)CC2)c1 [GSK1379860]	0
COc1ccc(Nc2nccc(N3CCC(NC(=O)c4cccc(C#N)c4)C3)n2)cc1 (centres unmarked) [GSK1379730]	0
Cn1ccc2ncnc(Oc3ccc(NC(=O)Nc4cncc(C(F)(F)F)c4)c(Cl)c3)c21	0
Cn1ccc2ncnc(Oc3ccc(NC(=O)Nc4cnn(C(C)(C)C)c4)c(Cl)c3)c21	22
COc1cccc(C2=C(Nc3cccc(Cl)c3)C(=O)NC2=O)c1 [SB-341556]	43
Cn1ccc2ncnc(Oc3ccc(NC(=O)Nc4cccc(C(F)(F)F)c4)c(F)c3)c21	0
CC(C(=O)NC1CCN(c2ccnc(Nc3ccc(F)cc3)n2)C1)c1ccc(Cl)cc1 (centres unmarked) [GSK1379713]	0
O=C(NCC1CC1)c1ccc(-c2cc(C(=O)NC3CC3)ccc2F)cc1 [GW810445]	0
Cc1cccc2c(-c3ccncc3)c(-c3ccc(F)cc3)nn12.Cl [GW461487]	21
c1ccc(Oc2ccc(Nc3ccnc4ccc(-c5ccccn5)cc34)cc2)cc1 [GW407034]	4
O=C(Nc1ccccc1)c1cccc(Oc2ccc3nccn3n2)c1	5
Cc1ccc2c(-c3ccnc(Nc4ccc(C(F)(F)F)cc4)n3)cnn2n1 [GW819776]	23
CC(C)c1nc(-c2cccc(NS(=O)(=O)c3ccccc3)c2)c(-c2ccnc(Nc3ccc4c(c3)CN(C)CC4)n2)s1 [GSK1649598]	0
CN(c1ccccc1CNc1nc(Nc2ccc3c(c2)CC(=O)N3)ncc1C(F)(F)F)S(C)(=O)=O	67
CCn1c(-c2nonc2N)nc2cncc(Br)c21 [SB-738004]	64
